# Source: PubChem
# An excerpt weighted towards active compounds, which were near 4.6% of everything screened.
# Tau ThT inhib = blocks human tau fibril formation measured by thioflavin T; AID 1460; Potency, µM (titrated, usually from 57.4 µM), for inactives: at the highest dose activity, negative = inhibition, actives largely listed as inhibitors; P10636; recombinant tau K18 P301L, heparin-induced fibrillization, ThT fluorescence; actives 2.1% (n = 270,000); note: potency is the fitted concentration of half-maximal effect; nearly all actives have a fitted effect of over 55% in size
# Target sequence (P10636 561-689 P618L limits assumed): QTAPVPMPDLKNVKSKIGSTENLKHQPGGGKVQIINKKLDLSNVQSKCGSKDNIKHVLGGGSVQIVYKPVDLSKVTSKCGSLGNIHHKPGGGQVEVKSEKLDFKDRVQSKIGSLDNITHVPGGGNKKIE
#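 Recombinant human tau K18 fragment […] carrying P301L, 15 uM unlabeled plus 0.24 uM Alexa 594-labeled, was fibrillized with 20 uM heparin in 100 mM sodium acetate pH 7 for 6 hr at 37 C; 30 uM ThT fluorescence read after 1 hr.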
# Tau fluor counter = counter-screen for tau fibril formation inhibitors | tau K18 P301L (four-repeat tau fragment) Alexa594 fluorescence, heparin fibrillization | actives 0.93% (n = 280,000) | Potency, µM (titrated, usually from 57.7 µM), inactives show at the top dose activity change, negative = decrease | AID 1463; note: potency is the fitted concentration of half-maximal effect; nearly all actives have a fitted effect of over 55% in size
#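 Human K18 P301L tau (15 uM unlabeled plus 0.24 uM Alexa 594-labeled, final) in 100 mM sodium acetate pH 7 was mixed with compound and 20 uM heparin and incubated 6 hr at 37 C.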
# TexasRed fluor = Texas Red fluorescence interference in TRb-SRC2 counter-screen | TRb/SRC2 Texas Red total fluorescence interference | Potency, µM (titrated, usually from 106 µM), without a hit: top-dose fluorescence change, negative = quenching | actives 0.29% (n = 280,000) | AID 1479; active = well fitted curve in either direction with a large enough effect; inconclusive = small, poorly fitted or top-dose-only effect; note: potency is the fitted concentration of half-maximal effect
#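 Human TRb ligand-binding domain at 0.6 uM with 20 nM Texas Red SRC2 peptide in Tris buffer containing 1 uM T3 and 5% DMSO, incubated with compound 5 h at ambient temperature. Total fluorescence (555/632 nm) calculated as parallel + 2 × perpendicular.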
# Tau FP inhib = tau fibrillization inhibition (FP); AID 1468; P10636; Potency, µM (titrated, usually from 57.7 µM), without a hit: at the top dose activity, negative = inhibition, hits mostly inhibitors; K18 P301L tau heparin fibrillization, Alexa594 FP, 6 h; actives 0.39% (n = 280,000); note: potency is the fitted concentration of half-maximal effect; nearly all actives have a fitted effect of over 55% in size
#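 Steps: dispense K18 P301L tau (15 uM plus 0.24 uM Alexa 594 tracer, final) in pH 7 sodium acetate; add compound; add heparin (20 uM final); incubate 6 hr, 37 C; add ThT (30 uM final); after 1 hr ambient, read FP.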
# TRb SRC2 PPI = inhibitors of human thyroid hormone receptor beta-SRC2 interaction. AID 1469. P10828. actives 0.065% (n = 280,000). Potency, µM (titrated, usually from 106 µM), for inactives: top-dose activity change, negative = inhibition, usual class: inhibitors. TRbeta-SRC2 peptide binding, fluorescence polarization; receptor liganded with 1 µM T3;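 note: potency is the fitted concentration of half-maximal effect; plate controls were bound peptide for no effect and peptide without receptor for full effect; nearly all actives have a fitted effect of over 50% in size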
# Target sequence (P10828 whole entry, looked up): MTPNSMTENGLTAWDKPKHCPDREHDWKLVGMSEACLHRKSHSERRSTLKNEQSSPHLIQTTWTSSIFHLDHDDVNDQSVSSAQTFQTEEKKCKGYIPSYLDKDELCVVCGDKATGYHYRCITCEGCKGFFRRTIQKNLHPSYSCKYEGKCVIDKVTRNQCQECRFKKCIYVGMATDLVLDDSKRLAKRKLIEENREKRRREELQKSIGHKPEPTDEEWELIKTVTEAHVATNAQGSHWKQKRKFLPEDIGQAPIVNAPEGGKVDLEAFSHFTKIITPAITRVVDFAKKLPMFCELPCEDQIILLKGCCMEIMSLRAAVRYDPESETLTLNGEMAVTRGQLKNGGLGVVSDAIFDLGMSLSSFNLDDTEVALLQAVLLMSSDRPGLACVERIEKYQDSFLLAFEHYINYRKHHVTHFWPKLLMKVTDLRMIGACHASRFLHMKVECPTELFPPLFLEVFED
#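 Assay buffer: 20 mM Tris-HCl, 100 mM NaCl, 10% glycerol, 1 mM EDTA, 0.01% NP-40, 1 mM DTT, 1 uM T3, 5% DMSO; TRb LBD 0.6 uM, Texas Red SRC2 20 nM; FP after 5 hr.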
# PNC assembly inh = inhibitors of perinucleolar compartment assembly; PC3M PTB-GFP, PNC prevalence imaging, 16 h; stronger effect = lower value; activity change (PNC), negative = inhibition, % at 10 µM; actives 3.1% (n = 140,000); AID 2417;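 active = readout at or below -70, meaning at least 70% loss of cells showing the perinucleolar compartment, a nuclear body marking cancer cells; inconclusive = readout between -30 and a set limit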;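 note: plate controls were DMSO wells for no effect and camptothecin positive control wells for full effect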
#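 PC3M cells stably expressing PTB-GFP, 750–1000 cells/well, treated 16 h at 37 °C with compound (23 nl of library stock), in duplicate. After paraformaldehyde fixation and Hoechst stain, imaged at 20x; PNC prevalence scored by image analysis.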
# * marks the source's active call; other numbers are inactive results; ? = inconclusive; nt = no result shown; [ ] = another dose, or the depositor's remark. Unless noted, calls come from the whole dose curve; as a rule, active = well fitted curve in the direction sought with a large enough effect; inconclusive = small, poorly fitted or top-dose-only effect, or another doubt; inactive = no such curve, though single readings can be large; an effect the other way counts as inactive or inconclusive. Unless noted, % is set by controls: 0 for no effect and ±100 for the full control effect.
SMILES,Tau ThT inhib,Tau fluor counter,TexasRed fluor,Tau FP inhib,TRb SRC2 PPI,PNC assembly inh
COc1cc([N+](=O)[O-])cc(/C=N/NC(=O)c2cccnc2)c1O,?,-18%,-11%,6%,0%,nt
OC[C@@H]1[C@@H](c2ccccc2)C(c2cccc(Cl)c2)=NN1c1ccccc1,?,18µM*[quencher],-6%,?,-2%,nt
S=C(c1ccc(-c2ccc(Cl)cc2)o1)N1CCCCC1,?,-15%,-3%,-3%,-5%,-4
COc1ccc(Cl)cc1C(=O)Nc1nc2ccc(S(C)(=O)=O)cc2s1,-12%,-20%,-3%,-10%,-2%,nt
O=C(O)c1ccc2c(c1)C1C=CCC1C(c1ccncc1)N2 (stereo not drawn),25µM*,?,-8%,?,6%,nt
COc1ccc(Cl)cc1NC(=O)CN1C(=O)CCS(=O)(=O)c2ccccc21,-4%,-1%,-4%,3%,-7%,-100*
N#C/C(=C\Nc1ccc2c(c1)OCCO2)c1nc(-c2ccccc2)cs1,0%,-23%,1%,2%,2%,2
COc1ccccc1-c1ccc(/C=C2\C=CC(=O)O2)o1,?,?,-2%,1%,12%,nt
O=C1CC(c2ccccc2)NC(=O)N1 (stereo not drawn),-7%,-3%,1%,4%,9%,-81*
O=C1CCCCCCC1Sc1ccccc1[N+](=O)[O-] (stereo not drawn),32µM*,-23%,-1%,?,-1%,-3
O=[N+]([O-])c1ccc(N/N=C/c2ccc[nH]2)cc1,-2%,-8%,0%,2%,9%,-97*
O=C(N/N=C/c1ccc(O)cc1)c1[nH]c2ccc(Br)cc2c1-c1ccccc1,-15%,13µM*[quencher],-1%,?,-5%,-5
O=C(Nc1cc(Oc2ccc(Cl)cc2)cc([N+](=O)[O-])c1)c1ccco1,-7%,7.1µM*[quencher],-2%,-24%,-2%,12
Cc1ccc(C(C)C)c(OCCN)c1,0%,2%,3%,1%,-1%,10
Cc1ccccc1CC1(CO)CCCN(C(=O)c2ccc3ncccc3c2)C1 (stereo not drawn),-10%,-7%,-2%,1%,3%,nt
COc1cc(SC#N)ccc1N=Cc1c(C)[nH]n(-c2ccc(Cl)cc2)c1=O,11µM*,-23%,-7%,?,-2%,23
CCCCC#Cc1ccc(C(=O)NNC(=O)Nc2cc(Cl)cc(Cl)c2)o1,8%,-21%,1%,?,2%,nt
CCN1/C(=C/c2ccc3cc(C)cc(C)c3[n+]2CC)Sc2cc(C)ccc21,4.5µM*,?,-1%,?,5%,nt
CN(C)CCCNC(=O)c1cc2c3ccccc3n(C)c2s1,-5%,-11%,-5%,7%,2%,19
COc1cc(/C=C/C(=O)c2ccc(O)cc2O)ccc1O,nt,nt,-12%,nt,12%,nt
CCC(C(=O)OCC(=O)Nc1cccc(C(C)=O)c1)c1ccccc1 (stereo not drawn),-9%,-19%,1%,-7%,0%,nt
COC(=O)CC1C(=O)NCCN1C(=S)Nc1ccc(F)cc1 (stereo not drawn),-11%,-9%,-4%,5%,5%,nt
O=C1OC(/C=C/c2ccccc2)=NC/1=C/C=C/c1ccccc1,16µM*,-3%,-4%,-13%,5%,?
Nc1nn(-c2ccccc2)nc1C(=O)OCc1c(F)cccc1Cl,-9%,?,4%,?,2%,nt
O=S(=O)(Nc1ccc(Br)cc1)c1ccc2nc(-c3ccccc3)[nH]c2c1,16%,?,-1%,16µM*,4%,nt
SMILES,Tau ThT inhib,Tau fluor counter,TexasRed fluor,Tau FP inhib,TRb SRC2 PPI,PNC assembly inh
OC(CNc1ccccc1)COc1ccc(OCC(O)CNc2ccccc2)cc1 (stereo not drawn),2.8µM*,10µM*[quencher],-2%,10%,-15%,?
Cc1cccc(N2CCN(C(=O)Cn3sc4nc(C)cc(C)c4c3=O)CC2C)c1 (stereo not drawn),13µM*,-29%,-7%,?,0%,17
COc1ccccc1NC(=O)c1sc2ncn(Cc3ccc(C)cc3)c(=O)c2c1C,-5%,-23%,-2%,-1%,3%,17
Cc1ccc(S(=O)(=O)NCC(c2ccco2)N2CCN(c3ccccc3F)CC2)cc1 (stereo not drawn),-6%,-15%,1%,-1%,-1%,nt
CCc1ccc(NC(=O)Cn2c(=O)n(-c3ccccc3)c(=O)c3ccc(C(=O)NCc4ccc5c(c4)OCO5)cc32)cc1,12%,-17%,-2%,?,1%,nt
CCOC(=O)/C(C#N)=C1\C(=O)N(Cc2ccccc2)c2ccccc21,35µM*,?,-1%,?,6%,nt
COc1ccc(C(c2c(O)ccc3ccccc23)N2CCOCC2)c(OC)c1 (stereo not drawn),11µM*,-26%,0%,-1%,-1%,-10
Nc1nonc1C(=O)NCCNS(=O)(=O)c1ccc(Br)cc1,-10%,-1%,2%,9%,-7%,-90*
O=C(NC1CCCCC1)C(c1ccc2ncccc2c1)N(Cc1ccc(F)cc1)C(=O)c1cccs1 (stereo not drawn),-15%,-5%,-1%,-5%,3%,50
Cc1cccnc1NC(=S)NC(=O)/C=C/c1ccco1,28µM*,-27%,?,?,14%,-2
Cc1ccc(-c2n[nH]c(S(C)(=O)=O)c2C#N)cc1,-2%,-4%,2%,2%,8%,nt
CCCCNC(C(=O)Nc1ccc([N+](=O)[O-])cc1Br)c1ccccc1 (stereo not drawn),-5%,2%,1%,5%,4%,-118*
N#CC1=C(N)C2=CCCC[C@H]2[C@H](c2ccccc2)C1(C#N)C#N,?,-24%,2%,?,16%,?
CCN(CC)CCn1cnc2c([nH]c3cccc(OC)c32)c1=O,-15%,-8%,-1%,5%,4%,30
O=C(CSc1nc(C2CCCCC2)nc2ccccc12)NCc1ccc2c(c1)OCO2,-9%,-11%,0%,-2%,1%,24
Cc1ccc(Nc2nc(CSc3nnnn3-c3ccccc3)cs2)cc1,?,11µM*[quencher],0%,13%,-2%,-13
Cc1occc1-c1nnc(SCC(N)=O)o1,-8%,-4%,-1%,-1%,5%,nt
O=[N+]([O-])c1cccc2ccc(/C=C/c3ccc(F)cc3)nc12,?,?,1%[53 µM],-13%,-2%[53 µM],-114*
O=C(NCCn1cc(SCc2ccc(Br)cc2)c2ccccc21)c1cccs1,?,?,5%,-11%,12%,nt
